Experimental data published in PubChem BioAssay.
Calls of active or inactive are those of the source. Unless noted, how the calls were made is not given here.

How the values were obtained:
[1] = compound effects on lung adenocarcinoma cell viability – A549, calcein-AM fluorescence, 48 h, basal, profiling panel (AID 1162); settings: higher = more signal; further: test concentration not given here
[2] = compound effects on differentiated 3T3-L1 adipocyte viability – cell-based, 3T3-L1 adipocytes, calcein-AM fluorescence, 48 h, basal, profiling panel (AID 1163); settings: 3T3-L1 adipocytes viability, higher = more signal; further: test concentration not given here
[3] = compound effects on hepatocellular carcinoma cell viability – HepG2, calcein-AM fluorescence, 48 h, basal, profiling panel (AID 1164); settings: higher = more signal; further: test concentration not given here
[4] = compound effects on multiple myeloma cell viability – MM1S, calcein-AM fluorescence, 48 h, basal, profiling panel (AID 1165); settings: higher = more signal;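 further: viability of MM1S multiple myeloma cells under basal unstimulated conditions; test concentration not given here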
[5] = calcein-AM signal in unstimulated myeloma cells – cell-based, calcein-AM fluorescence, 48 h, PK04 Diversity Set, profiling panel (AID 1166); settings: RPMI8226 myeloma viability, higher = more signal;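 further: cells grown under basal conditions without added stimulus; test concentration not given here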
[6] = JC-1 mitochondrial signal, unstimulated HepG2 cells – cell-based, JC-1 fluorescence, 24 h, 100 nL compound, profiling panel (AID 1167); settings: HepG2 mitochondrial potential, higher = more signal; further: test concentration not given here
[7] = JC-1 mitochondrial signal, unstimulated adipocytes – cell-based, JC-1 fluorescence, 3T3-L1 adipocytes, 24 h, 100 nL compound, profiling panel (AID 1168); settings: JC-1 mitochondrial fluorescence, higher = more signal, called active from +8 up or from −8 down; further: test concentration not given here
[8] = JC-1 mitochondrial signal, unstimulated myeloma cells – cell-based, JC-1 fluorescence, RPMI8226, 24 h, 100 nL compound, profiling panel (AID 1169); settings: JC-1 mitochondrial potential fluorescence, higher = more signal; further: test concentration not given here
[9] = JC-1 mitochondrial signal, unstimulated MM1S myeloma – cell-based, JC-1 fluorescence, 24 h, 100 nL compound, profiling panel (AID 1170); settings: MM1S mitochondrial potential, higher = more signal; further: test concentration not given here
[10] = resazurin metabolic signal in A549 cells – cell-based, resazurin fluorescence, 24 h, PK04 Diversity Set, profiling panel (AID 1171); settings: A549 viability, higher = more signal, called active from +8 up or from −8 down; further: test concentration not given here
[11] = resazurin metabolic signal in HepG2 cells – cell-based, resazurin fluorescence, 24 h, PK04 Diversity Set, profiling panel (AID 1172); settings: HepG2 viability, higher = more signal; further: test concentration not given here
[12] = budding yeast growth changes without added modifier – OD600, strain BY4716, 24 h, basal condition, primary screen (AID 1173); settings: S. cerevisiae BY4716 growth, OD600, 24 h; higher = more signal, called active from +8 up or from −8 down
[13] = viability profiling in MM1S myeloma cells – cell-based, resazurin fluorescence, basal, 24 h, PK04 Diversity Set, profiling panel (AID 1174); settings: higher = more signal, called active from +8 up or from −8 down; further: test concentration not given here
[14] = biological target: Dihydroorotate dehydrogenase (quinone), mitochondrial (Plasmodium falciparum (isolate 3D7)) (UniProt Q08210); test: inhibition of P. falciparum DHODH – biochemical, C-terminal His tag, absorbance 600 nm, primary screen (AID 1175); settings: PfDHODH enzyme, DCIP absorbance 600 nm; higher = more signal, called active from +8 up or from −8 down;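 further: recombinant parasite enzyme with a five histidine tag at its C terminus; test concentration not given here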
[15] = inhibition of PAO1 biofilm formation – strain PAO1, LB-PBS medium, absorbance 600 nm, primary screen (AID 1176); further: test concentration not given here; settings: P. aeruginosa PAO1 growth/biofilm, A600, 12 h; higher = more signal
[16] = growth modulation of vineyard yeast isolate – strain RM11-1a, OD600, basal, 24 h, primary screen (AID 1177);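 further: cultures grown under basal conditions with no added stressor; test concentration not given here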; settings: S. cerevisiae RM11-1a growth, OD600, 24 h; higher = more signal, called active from +8 up or from −8 down
[17] = growth of efflux-deficient E. coli DRC39 – strain DRC39, OD650, 24 h, E. coli filamentation inducers, primary screen (AID 1178);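 further: growth measured as culture turbidity by optical density at 650 nm; test concentration not given here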; settings: E. coli DRC39 acrAB, higher = more signal, called active from +8 up or from −8 down
[18] = growth of efflux-deficient E. coli DRC39 – strain DRC39, OD650, 48 h, E. coli filamentation inducers, primary screen (AID 1179);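 further: screen aims at cell division blockers that make cells filament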; settings: E. coli DRC39 delta-acrAB growth, higher = more signal, called active from +8 up or from −8 down
[19] = viability profiling in RPMI8226 myeloma cells – cell-based, resazurin fluorescence, basal, 24 h, PK04 Diversity Set, profiling panel (AID 1180); settings: higher = more signal;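 further: RPMI8826 multiple myeloma cell line at 5000 cells per well; test concentration not given here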
[20] = biological target: E3 ubiquitin-protein ligase XIAP (Homo sapiens) (UniProt P98170); test: small molecules binding XIAP protein – biophysical, small-molecule microarray, fluorescence 635 nm, primary screen (AID 1181); settings: higher = more signal;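 further: score merges 667 nm emission and signal to noise over triplicate slides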
Chain of E3 ubiquitin-protein ligase XIAP (Homo sapiens) (P98170 whole entry, looked up): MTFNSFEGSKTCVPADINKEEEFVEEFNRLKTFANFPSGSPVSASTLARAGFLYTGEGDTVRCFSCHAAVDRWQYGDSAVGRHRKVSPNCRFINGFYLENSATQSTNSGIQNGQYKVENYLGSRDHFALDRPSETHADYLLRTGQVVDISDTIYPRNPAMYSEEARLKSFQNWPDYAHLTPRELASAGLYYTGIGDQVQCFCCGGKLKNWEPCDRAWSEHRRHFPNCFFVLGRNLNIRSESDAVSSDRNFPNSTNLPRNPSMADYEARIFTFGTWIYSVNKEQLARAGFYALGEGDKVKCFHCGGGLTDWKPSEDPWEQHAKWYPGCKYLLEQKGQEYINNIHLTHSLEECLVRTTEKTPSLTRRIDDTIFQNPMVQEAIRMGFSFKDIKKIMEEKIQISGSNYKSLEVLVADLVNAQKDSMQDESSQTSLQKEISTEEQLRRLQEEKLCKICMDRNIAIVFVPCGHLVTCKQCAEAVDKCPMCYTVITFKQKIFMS

Chain of Dihydroorotate dehydrogenase (quinone), mitochondrial (Plasmodium falciparum (isolate 3D7)) (Q08210 whole entry, looked up): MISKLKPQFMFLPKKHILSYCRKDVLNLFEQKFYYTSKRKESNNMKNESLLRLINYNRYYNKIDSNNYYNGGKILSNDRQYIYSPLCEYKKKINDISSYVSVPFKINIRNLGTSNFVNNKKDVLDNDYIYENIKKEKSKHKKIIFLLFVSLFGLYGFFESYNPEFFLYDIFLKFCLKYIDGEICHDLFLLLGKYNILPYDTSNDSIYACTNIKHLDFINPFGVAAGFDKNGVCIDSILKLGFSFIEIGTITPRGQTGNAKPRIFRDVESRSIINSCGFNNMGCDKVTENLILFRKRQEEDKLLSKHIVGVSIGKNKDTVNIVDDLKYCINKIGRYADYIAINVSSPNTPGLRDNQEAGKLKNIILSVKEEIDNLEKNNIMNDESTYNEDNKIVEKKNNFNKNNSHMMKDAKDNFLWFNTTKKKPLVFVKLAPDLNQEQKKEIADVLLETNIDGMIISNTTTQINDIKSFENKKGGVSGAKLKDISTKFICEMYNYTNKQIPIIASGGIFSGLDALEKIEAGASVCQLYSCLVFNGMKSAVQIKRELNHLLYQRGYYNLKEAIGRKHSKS

| Compound | z-score [1] | z-score [2] | z-score [3] | z-score [4] | z-score [5] | z-score [6] | z-score [7] | z-score [8] | z-score [9] | z-score [10] | z-score [11] | z-score [12] | z-score [13] | composite z-score [14] | z-score [15] | z-score [16] | z-score [17] | z-score [18] | z-score [19] | composite z-score [20] |
| --- | --- | --- | --- | --- | --- | --- | --- | --- | --- | --- | --- | --- | --- | --- | --- | --- | --- | --- | --- | --- |
| CC1C2C(CCCO)=CC(C3C(=O)N(C(N)=O)C(=O)C23)N1Cc1cccc(OC(F)(F)F)c1 (stereo not given) | -0.846 | -0.528 | 0.192 | -0.486 | 0.244 | -0.632 | -0.795 (inactive) | 0.787 | -0.547 | -0.13 (inactive) | 0.0337 | -0.837 (inactive) | -0.402 (inactive) | -0.766 (inactive) | 0.437 (inactive) | -0.369 (inactive) | 0.0299 (inactive) | -0.114 (inactive) | -0.907 | -0.199 |
| O=C(O)C1=CC[C@H]2C(=O)N(c3ccccc3)C(=O)[C@@H]12 | -1.05 | -0.261 | -0.625 | -0.911 | -0.222 | -0.915 | -0.162 (inactive) | 0.364 | -1.46 | 0.64 (inactive) | -0.0581 | 1.53 (inactive) | -0.849 (inactive) | 0.609 (inactive) | 0.477 (inactive) | 1.6 (inactive) | -0.897 (inactive) | -0.453 (inactive) | -1.24 | 0.997 |
| O=C1N(Cc2ccccc2)c2ccccc2C[C@@]12N=C(c1ccc(OCCCO)cc1)O[C@H]2c1ccccc1 | -1.32 | 0.84 | -1.86 | -3.33 | -4.24 | -0.237 | -0.0792 (inactive) | -1.29 | 0.811 | -1.63 (inactive) | -0.449 | -1.21 (inactive) | -2.11 (inactive) | 0.318 (inactive) | 2.26 (inactive) | 1.18 (inactive) | 0.0946 (inactive) | -0.928 (inactive) | -1.69 | 0.0918 |
| CC(C)(C)OC(=O)CC[C@@]1(C(=O)N2CCOCC2)N=C(c2ccc(OCCCO)cc2)O[C@@H]1c1ccccc1CN=[N+]=[N-] | -0.688 | 1.35 | -0.261 | -0.169 | -1.58 | 0.259 | -0.506 (inactive) | -0.546 | -0.567 | 0.792 (inactive) | -0.538 | -0.295 (inactive) | -0.383 (inactive) | -0.405 (inactive) | 0.342 (inactive) | -0.423 (inactive) | -0.294 (inactive) | -0.0909 (inactive) | -0.365 | 0.0345 |
| CN(C)C(=O)[C@]1(CCS(=O)(=O)c2ccccc2)N=C(c2ccc(OCCCO)cc2)O[C@@H]1c1ccccc1CN=[N+]=[N-] | -0.306 | -0.0349 | 0.589 | -1.29 | 0.382 | -0.12 | -0.197 (inactive) | 0.0522 | -0.776 | 1.09 (inactive) | 1.46 | 0.705 (inactive) | 0.273 (inactive) | 0.37 (inactive) | 0.743 (inactive) | 0.3 (inactive) | 0.293 (inactive) | -0.373 (inactive) | -0.0461 | 0.558 |
| [N-]=[N+]=Nc1ccccc1C[C@]1(C(=O)N2CCCCC2)N=C(c2ccc(OCCCO)cc2)O[C@H]1c1ccccc1 | -0.786 | 0.0946 | 0.014 | -3.29 | -4.3 | 0.839 | 0.231 (inactive) | -1.2 | -2.15 | -0.676 (inactive) | -0.256 | -1.04 (inactive) | -2.4 (inactive) | -0.343 (inactive) | 0.522 (inactive) | 0.864 (inactive) | 0.463 (inactive) | 0.647 (inactive) | -2.06 | -0.102 |
| COCCCNC(=O)[C@@]1(CCC(=O)OC(C)(C)C)N=C(c2ccc(OCCCO)cc2)O[C@H]1c1ccccc1 | 0.899 | -0.0512 | 0.317 | 0.32 | 0.678 | 0.842 | 2.11 (inactive) | 0.721 | -1.08 | -0.376 (inactive) | -0.464 | 1.12 (inactive) | 0.34 (inactive) | -1.1 (inactive) | -0.568 (inactive) | 0.795 (inactive) | 0.267 (inactive) | 1.22 (inactive) | 0.137 | -0.171 |
| C=CCC(OC(C)=O)[C@@H]1[C@@H](N(Cc2ccc(-c3ccccc3)cc2)C(=O)Cc2ccc(OC)cc2)c2cc(OCCCO)ccc2N1C(=O)c1ccc2ccccc2c1 (stereo not given in full) | -0.186 | 0.407 | -0.437 | -1.12 | -0.807 | 1.87 | -0.81 (inactive) | 1.08 | 0.383 | -0.0027 (inactive) | -0.555 | -0.562 (inactive) | -0.536 (inactive) | -0.804 (inactive) | 0.0914 (inactive) | -1.21 (inactive) | 0.174 (inactive) | -0.339 (inactive) | 0.186 | 0.202 |
| CC1CC/C=C\[C@H]2OC34C=CCN(C(C)C)C(=O)[C@H]3N(C(C)CO)C(=O)[C@@H]4C2C(=O)O1 (stereo not given in full) | -0.784 | 0.534 | 0.517 | -0.245 | 0.819 | 0.674 | 0.164 (inactive) | 0.851 | -0.869 | 0.574 (inactive) | 0.741 | 0.306 (inactive) | 1.05 (inactive) | -0.0766 (inactive) | 2.9 (inactive) | 0.477 (inactive) | 0.355 (inactive) | 0.553 (inactive) | 0.832 | 0.0345 |
